Rab9 prom act = activators of Rab9 promoter; Potency, µM (doses to about 9.22 µM), for inactives: at the top dose activation, negative = inhibition, usual class: activators; 320,000 compounds, 2.8% hits; Huh7 Rab9 promoter-luciferase reporter, luminescence, 24 h; AID 485297; further: % of control where 0% means no effect; nearly all actives have a fitted effect of over 60% in size
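Rab9 promoter-driven luciferase in stably transfected Huh7 cells; 1500 cells/well rested 2 h, exposed to compound in DMSO for 24 h at 37 °C, 5% CO2. Luminescence read 10 min after adding luciferase reagent at ambient temperature.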
ELG1 repair inh = blocks ELG1-dependent DNA repair in HEK293T cells; HEK293T ELG1-luciferase reporter, luminescence, 16 h; DNA damage induced by 5-fluorouridine; Potency, µM (highest dose often 46.1 µM), for the others: at the highest dose activity change, negative = inhibition, actives largely listed as inhibitors; 330,000 compounds, 2.3% hits; further: on the % scale 0 is the no-effect control and ±100 the full control effect; nearly all actives have a fitted effect of over 55% in size
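DMSO vehicle served as the neutral condition. Each well held 2,000 cells given 5-fluorouridine plus compound; after 16 hr at 37 °C/5% CO2, ONE-Glo was added and luciferase measured 30 min later.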
NPC1 prom act = activators of NPC1 promoter. Huh7 NPC1 promoter luciferase reporter, 24 h. 320,000 compounds, 2.4% hits. Potency, µM (highest dose often 9.22 µM), without a hit: top-dose activation, actives largely listed as activators. AID 485313; further: % of control where 0% means no effect; nearly all actives have a fitted effect of over 60% in size
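In 1536-well qHTS, Huh7 cells harboring an NPC1 promoter–luciferase construct received compound for 24 h; activation was quantified by luminescence following luciferase reagent addition.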
SMN2 splice up = SMN2 splice variant enhancement | AID 1458 | HEK293 SMN2-luciferase splicing reporter, luminescence, 30-36 h | 210,000 compounds, 2.8% hits | Potency, µM (titrated, usually from 46.1 µM), without a hit: at the top dose activity change, positive = activation, hits mostly activators; further: % of control where 0% means no effect; nearly all actives have a fitted effect of over 55% in size
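HEK293 cells carry an SMN2 minigene-luciferase reporter in which exon 7 inclusion puts luciferase in frame. Cells were seeded at 2000 cells/well, attached for 10-12 hours, then exposed to compounds for 30-36 hours at 37C before ONE-Glo luminescence.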
ELG1 genotox = inducers of genotoxicity in HEK293T ELG1-luciferase cells; HEK293T ELG1-luciferase reporter, luminescence, 16 h; 330,000 compounds, 1.3% hits; AID 504466; Potency, µM (top dose mostly 46 µM), without a hit: top-dose activity change, positive = activation, most hits filed as activators; further: % of control where 0% means no effect; nearly all actives have a fitted effect of over 60% in size
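Quantitative HTS format in 1536-well plates. HEK293T ELG1-luciferase reporter cells receive test compound and are incubated 16 hr at 37 °C, 5% CO2; ONE-Glo added, 30 min room temperature, then luminescence read.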
FLuc counter = counter-screen for miR-21 project: firefly luciferase inhibitors or activators; P08659; purified FLuc, Km substrates, luminescence inhibition; Potency, µM (doses to about 57.5 µM), inactives show at the highest dose activity change, negative = inhibition, most hits filed as inhibitors; 360,000 compounds, 6.9% hits; AID 588342;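 further: plate controls were vehicle for no effect and reference inhibitor for full effect; nearly all actives have a fitted effect of over 55% in size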
Target sequence (P08659 whole entry, looked up): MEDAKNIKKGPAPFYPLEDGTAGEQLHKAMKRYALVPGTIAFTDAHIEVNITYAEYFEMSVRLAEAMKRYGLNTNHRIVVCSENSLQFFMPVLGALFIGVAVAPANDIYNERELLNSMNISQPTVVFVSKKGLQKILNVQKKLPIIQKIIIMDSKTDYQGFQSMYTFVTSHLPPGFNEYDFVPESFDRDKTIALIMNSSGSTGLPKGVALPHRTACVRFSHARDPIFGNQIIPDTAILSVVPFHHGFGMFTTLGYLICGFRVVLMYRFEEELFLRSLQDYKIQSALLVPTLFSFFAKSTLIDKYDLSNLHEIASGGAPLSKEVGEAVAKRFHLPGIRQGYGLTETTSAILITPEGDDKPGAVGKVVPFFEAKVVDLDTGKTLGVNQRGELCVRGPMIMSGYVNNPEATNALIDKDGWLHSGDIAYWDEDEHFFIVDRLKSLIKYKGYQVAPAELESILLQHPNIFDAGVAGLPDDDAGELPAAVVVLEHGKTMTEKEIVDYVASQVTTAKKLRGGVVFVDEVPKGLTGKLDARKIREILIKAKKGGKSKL
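Biochemical qHTS of compounds, final roughly 60 µM downward over six points, against 10 nM purified firefly luciferase using Km concentrations of substrates (10 uM D-luciferin, 10 uM ATP) in Tris acetate pH 7.5 buffer; luminescence output.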
Active calls of the source: *; ? = inconclusive; · = not tested or not shown; [ ] = dose if it differs, or a comment. Only some compounds are listed: those with a hit (about 9.2% of all), similar ones and a draw of the others. The call rests on the fitted dose curve; in most records, active means well fitted curve in the direction sought with a large enough effect; inconclusive means small, poorly fitted or top-dose-only effect, or another doubt; inactive means no such curve, though single readings can be large; an effect the other way counts as inactive or inconclusive. Potency means the concentration at half of the fitted maximal effect.

SMILES | Rab9 prom act | ELG1 repair inh | NPC1 prom act | SMN2 splice up | ELG1 genotox | FLuc counter
CCOc1cccc(/C=N/NC(=O)c2cc(C3CC3)[nH]n2)c1O | -37.2% | 2.59µM* | -43.0% | · | ? | 12µM*
O=C(c1ccccc1)c1ccc(COC(=O)c2cnccn2)cc1 | -1.5% | 0.0% | -0.3% | 4.0% | 6.2% | 23.9µM*
COc1cccc(/C=N/Nc2nn3cnnc3c3ccccc23)c1O | -22.1% | -4.9% | -16.3% | -18.8% | -0.1% | -5.9%
COc1ccc(-c2onc(C)c2C)cc1S(=O)(=O)NCc1ccc(Br)cc1 | · | · | · | · | · | -10.1%
COc1ccc(CCNC(=O)c2coc3ccccc3c2=O)cc1 | 12.1% | ? | -4.2% | · | -17.5% | -0.8%
O=C(NCCc1ccc(O)cc1)c1ccc(Cl)cc1 | ? | ? | ? | 31.6µM* | ? | 12µM*
CCCCn1c(N)nc2ccccc21 | 2.8% | ? | -1.4% | -9.7% | -7.9% | 4.0%
Cc1ccccc1C(=O)N1CCC(C(=O)Nc2ccc(S(=O)(=O)N3CCOCC3)cc2)CC1 | -6.4% | -9.3% | -0.3% | · | -4.2% | 5.2%
COc1ccc(-n2nc(C(=O)NCCc3ccc(Cl)cc3)c3c4ccccc4n(C)c3c2=O)cc1 | · | · | · | 13.3% | · | -0.6%
Cc1ccc(/C=N/NC(=O)c2csc3c2CCCC3)cc1 | 24.4% | ? | 0.1% | 23.8% | ? | 10.7µM*
O=C1/C(=C\c2cccc([N+](=O)[O-])c2O)SC(=S)N1Cc1ccccc1 | -17.9% | 8.2µM* | -6.0% | · | -9.3% | -17.4%
CCOC(=O)c1ccc(N/C=C2\CCCCC2=O)cc1 | 2.51µM* | ? | 3.98µM* | ? | 2.31µM* | 2.69µM*
CCN(CC)S(=O)(=O)c1cccc(C(=O)Nc2nc3cc4c(cc3s2)OCCO4)c1 | -6.4% | 11.6µM* | -2.6% | -77.3% | -18.3% | 9.53µM*
COc1ccc(Nc2nc(NCc3ccco3)nc(N/N=C/c3ccccc3)n2)cc1 | -2.1% | 2.59µM* | 4.2% | -7.1% | -7.5% | ?
COc1ccc(-c2cc(-c3cc(F)ccc3O)[nH]n2)cc1OC | 3.98µM* | ? | 3.16µM* | ? | ? | 8.49µM*
C(=N\Nc1nc2ccccc2s1)/c1ccco1 | 1.26µM* | ? | 2.24µM* | 1.58µM* | ? | 1.2µM*
O=C(CSc1ccccn1)Nc1ccc2c(c1)oc1ccccc12 | 29.2% | ? | 24.0% | 17.8µM* | 15.3% | 13.5µM*
CSc1ccc(CNC(=O)Cc2ccc(NC(=O)C3=C(C)OCCS3)cc2)cc1 | ? | ? | -0.9% | · | 13µM* | 1.35µM*
CCCCc1nc2c(c3c1C[C@H](C)OC3)CN(S(=O)(=O)c1ccc(NC(C)=O)cc1)CC2 | · | · | · | -5.9%[9.22 µM] | · | ·
O=C(O)COCc1nc2ccccc2s1 | -2.9% | -6.0% | -0.1% | · | -2.0% | 2.5%
O=C(CCl)NN1C(=O)NC(c2ccccc2)(c2ccccc2)C1=O | 0.1% | ? | -10.9% | · | -16.0% | 0.0%
CN1CCN(c2ccc(NC(=O)c3ccc(Br)o3)cc2)CC1 | ? | ? | 1.58µM* | · | 16.4µM* | 12µM*
CSCCC(NC(=O)c1ccccc1Cl)C(=O)Nc1ccncc1 (stereo unspecified) | 1.0% | -5.2% | -1.2% | · | -0.1% | 1.3%
CC(C)CN1C(=O)c2ccc(C(=O)Nc3ccc(O)cc3C(=O)O)cc2C1=O | 11.7% | 20.8% | -2.6% | · | -2.0% | 6.01µM*
FC(F)(F)c1cc(CN2CCCC3(CCNCC3)C2)cc(C(F)(F)F)c1 | · | · | · | -2.2% | · | ·
SMILES | Rab9 prom act | ELG1 repair inh | NPC1 prom act | SMN2 splice up | ELG1 genotox | FLuc counter
CC1C(=O)N2CCCc3cc(S(=O)(=O)N4CCN(c5ccccc5F)CC4)cc1c32 (stereo unspecified) | -11.5% | -1.3% | -1.5% | · | -1.8% | 1.7%
Cc1ccsc1C(=O)OC1CCOC1=O (stereo unspecified) | -1.1% | 5.4% | -2.0% | 25.1µM* | -0.3% | 1.6%
O=C(c1cccc(F)c1)N1CCC[C@@]2(CCN(Cc3nccs3)C2)C1 | · | · | · | -12.1% | · | ·
Cc1ccc(NC(=S)NC(=O)C2CCC2)cc1C | 3.98µM* | ? | 1.41µM* | · | ? | 9.53µM*
N/C(=N\OC(=O)Cc1ccc(Cl)cc1)c1cccnc1 | -3.7% | 22.8% | 0.1% | -19.5% | 1.5% | ?
CCCSc1nc(N)nc(-c2cccs2)c1C#N | 16.4% | ? | 2.8% | 17.0% | 13.9% | 21.3µM*
CCc1noc(C)c1C(=O)N1CC(C)SC1=Nc1ccc(Cl)cc1 (stereo unspecified) | 1.3% | 12.4% | -0.3% | · | -1.7% | 1.0%
CC(=O)Nc1ccc(S(=O)(=O)Nc2ccn(Cc3ccccc3Cl)n2)cc1 | -1.5% | -9.4% | -1.8% | · | -0.3% | -1.2%
Cc1ccc(C(=O)NCC(=O)OCc2cc(=O)n3nc(C4CC4)sc3n2)cc1 | · | · | · | · | · | 0.7%
COc1ccc(CN2C(=O)c3ccccc3C2=O)cc1 | 5.2% | -2.0% | 3.1% | · | 3.7% | 7.6%
Cc1cc(C)c(OCC(=O)OCC(=O)NCCC2=CCCCC2)c(C)c1 | -4.6% | 5.3% | 10.2% | · | -2.6% | -0.8%
CN(Cc1c(F)cccc1Cl)C(=O)C1=CC=CN2CCS(=O)(=O)N=C12 | · | ? | · | · | 3.6% | ·
Cc1cc(C)n(-c2ncc(C#N)cn2)n1 | 0.6% | 6.0% | -2.0% | 5.0% | 2.4% | -2.2%
COc1ccc(/C=C(/C(=O)Nc2ccccc2C(=O)N2CCCC2)c2ccccc2)cc1 | -3.0% | 23.1µM* | -0.8% | -15.4% | -10.5% | 0.4%
COc1ccccc1CNS(=O)(=O)c1ccc(N2CCCCS2(=O)=O)cc1 | · | · | · | · | · | 1.8%
COc1ccc(-c2nnc(SCC(=O)N3CCc4ccccc43)o2)cc1OC | · | · | · | 3.0% | · | 0.2%
CC(C)(C)C(=O)NCCCc1nc2ccccc2n1CCCOc1ccc(Cl)cc1 | -7.5% | 23.1µM* | -0.9% | -36.6% | -18.3% | 0.9%
O=[N+]([O-])c1ccc(N=Cc2sc3ccccc3c2O)cc1 | ? | ? | 22.2% | 25.1µM* | 8.2µM* | ?
CCN(CC)CCNC(=O)c1ccc(NC(=O)COc2ccccc2F)cc1 | -1.5% | 0.8% | -10.0% | -3.9% | 0.8% | -1.7%
CCOC(=O)C1CCN(C(=O)CCc2nc3sc4c(c3c(=O)[nH]2)CCCC4)CC1 | 2.5% | ? | -1.3% | · | 1.0% | 4.6%
COc1cccc(NC(=O)c2ccc3nsnc3c2)c1 | ? | ? | ? | · | ? | 12µM*

Screening results: PubChem, National Center for Advancing Translational Sciences (NCATS)
